Reference: PubChem BioAssay (NCATS)
Inconclusive results are not listed. Activity calls are given as the source filed them. Unless noted, calls come from the whole dose curve; as a rule, active = well fitted curve in either direction with a large enough effect (not every such curve was filed as active); inconclusive = small, poorly fitted or top-dose-only effect, or another doubt; inactive = flat fitted curve, though single readings scatter.

Experiments:
[1] = biological target: Lysosomal acid glucosylceramidase (Homo sapiens) (UniProt P04062); assay: Glucocerebrosidase-p2 (AID 348; in the data active = potency below about 10 µM; note: potency is the fitted concentration of half-maximal effect); settings: purified GBA, blue fluorogenic substrate, 40 min
Chain of Lysosomal acid glucosylceramidase (Homo sapiens) (P04062 whole entry, looked up): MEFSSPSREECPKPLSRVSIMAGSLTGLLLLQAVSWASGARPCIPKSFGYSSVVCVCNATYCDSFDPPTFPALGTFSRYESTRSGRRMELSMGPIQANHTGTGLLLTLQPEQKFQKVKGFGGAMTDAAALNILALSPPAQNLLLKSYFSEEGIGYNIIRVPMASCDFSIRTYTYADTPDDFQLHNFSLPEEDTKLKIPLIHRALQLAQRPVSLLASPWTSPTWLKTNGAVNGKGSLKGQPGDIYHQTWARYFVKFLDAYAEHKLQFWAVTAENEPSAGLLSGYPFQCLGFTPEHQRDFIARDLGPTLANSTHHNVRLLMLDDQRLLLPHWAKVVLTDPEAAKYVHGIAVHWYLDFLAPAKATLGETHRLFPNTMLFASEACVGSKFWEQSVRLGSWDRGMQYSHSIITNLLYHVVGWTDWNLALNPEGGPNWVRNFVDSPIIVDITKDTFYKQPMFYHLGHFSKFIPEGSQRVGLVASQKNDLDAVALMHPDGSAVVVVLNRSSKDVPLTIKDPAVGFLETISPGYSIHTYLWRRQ
In short: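 Compounds titrated from 0.6 nM upwards against 0.2 nM enzyme in pH 5.9 citric acid/KH2PO4, taurocholate, tween-20; blue fluorogenic substrate 80 uM, 40 min room temperature, stopped and read Ex 365/Em 440 for AC50.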

[2] = AP1 Signaling Pathway (AID 357); settings: ME-180 AP-1-bla reporter, EGF-induced, beta-lactamase ratio, 5 h; at 7.69 µM (top of the series) unless noted;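 note: ME-180 reporter cells stimulated with EGF at its EC50 level; % is set by controls: 0 for no effect and ±100 for the full control effect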
In short: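 Beta-lactamase reporter under AP-1 response element, ME-180 background. Stimulus: EC50 EGF. Compound exposure 5 h, 37 °C. Detection: CCF4, 2.5 h RT, 460/530 nm. Values: AC50 from titration.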

[3] = Stat Signaling Pathway (AID 446); settings: ME-180 SIE beta-lactamase reporter, IL-6 stimulated, 5 h; at 7.69 µM (top of the series) unless noted;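 note: ME-180 cervical cancer cells given 40 pM IL-6 alongside compound; SIE-controlled beta-lactamase reporter measured as 460/530 nm FRET emission ratio; % is set by controls: 0 for no effect and ±100 for the full control effect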
In short: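 ME-180 cells carrying a SIE-driven beta-lactamase reporter are stimulated with 40 pM IL-6 for 5 h at 37C in the presence of compound. The 460/530 nm FRET substrate ratio is read after 2.5 h at RT. Data are normalised to 300 pM IL-6 and to 125 nM JAK inhibitor controls.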

[4] = biological target: Glucocorticoid receptor (Homo sapiens) (UniProt P04150); assay: GR-EFC Redistribution (AID 451; calls by dose curve; note: potency is the fitted concentration of half-maximal effect); settings: CHO-K1 GR-EFC translocation, beta-gal luminescence, 2 h
Chain of Glucocorticoid receptor (Homo sapiens) (P04150 whole entry, looked up, the tested form may be a part): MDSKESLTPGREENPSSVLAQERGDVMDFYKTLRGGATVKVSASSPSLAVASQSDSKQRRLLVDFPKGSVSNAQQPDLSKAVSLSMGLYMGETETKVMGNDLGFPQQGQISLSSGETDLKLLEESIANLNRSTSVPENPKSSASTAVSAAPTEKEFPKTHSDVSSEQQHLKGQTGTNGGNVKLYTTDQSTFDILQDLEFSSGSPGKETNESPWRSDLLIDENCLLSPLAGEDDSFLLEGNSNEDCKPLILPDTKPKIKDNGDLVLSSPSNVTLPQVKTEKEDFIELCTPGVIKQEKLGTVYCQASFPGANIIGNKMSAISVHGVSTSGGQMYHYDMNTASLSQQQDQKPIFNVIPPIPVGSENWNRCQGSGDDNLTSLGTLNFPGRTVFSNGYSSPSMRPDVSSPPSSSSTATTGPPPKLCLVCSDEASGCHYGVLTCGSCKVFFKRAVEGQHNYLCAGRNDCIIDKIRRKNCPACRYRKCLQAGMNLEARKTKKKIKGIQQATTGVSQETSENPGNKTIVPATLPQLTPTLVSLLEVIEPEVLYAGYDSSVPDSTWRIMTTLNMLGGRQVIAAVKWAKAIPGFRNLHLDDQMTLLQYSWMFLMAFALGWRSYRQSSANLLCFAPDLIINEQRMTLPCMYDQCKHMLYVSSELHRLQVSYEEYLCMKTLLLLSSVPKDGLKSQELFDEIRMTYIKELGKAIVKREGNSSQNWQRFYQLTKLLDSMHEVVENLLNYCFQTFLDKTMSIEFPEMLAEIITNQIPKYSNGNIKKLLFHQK
In short: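 CHO-K1 cells stably expressing nuclear-localized β-gal enzyme acceptor and GR fused C-terminally to the enzyme donor fragment; ligand-driven nuclear translocation restores β-gal by complementation. Compounds titrated up to 46 uM final, 2 h at 37 °C; luminescence read.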

[5] = biological target: Mitogen-activated protein kinase 10 (Mus musculus) (UniProt Q61831); assay: JNK3 AlphaScreen Assay (AID 530); settings: JNK3 lysate, c-Jun phosphorylation; series mostly up to 57.1 µM;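 note: kinase came from lysate of stimulated human HepG2 cells; signal reports phosphorylation of biotinylated GST-cJun 1-79 at Ser73 with 10 µM ATP; % is set by controls: 0 for no effect and ±100 for the full control effect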
In short: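 JNK3 came from HepG2 lysates pre-activated with IL-1beta and TNF-alpha and phosphorylated biotinylated GST-cJun (1-79) at 10 uM ATP, pH 7.6, room temperature. Compounds were titrated. AlphaScreen signal used anti-phospho-cJun (Ser73) antibody.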

[6] = biological target: 3',5'-cyclic-AMP phosphodiesterase 4B (Homo sapiens) (UniProt Q07343); assay: qHTS Assay for Inhibitors of PDE-IV (AID 607; active = well fitted activation curve with a large enough effect in the main read-out, with a control signal flat, not every such curve was filed as active; note: % of control where 0% means no effect); settings: HEK293 ACTOne CNG channel cells, membrane potential fluorescence; series mostly up to 22.9 µM
Chain of 3',5'-cyclic-AMP phosphodiesterase 4B (Homo sapiens) (Q07343 whole entry, looked up): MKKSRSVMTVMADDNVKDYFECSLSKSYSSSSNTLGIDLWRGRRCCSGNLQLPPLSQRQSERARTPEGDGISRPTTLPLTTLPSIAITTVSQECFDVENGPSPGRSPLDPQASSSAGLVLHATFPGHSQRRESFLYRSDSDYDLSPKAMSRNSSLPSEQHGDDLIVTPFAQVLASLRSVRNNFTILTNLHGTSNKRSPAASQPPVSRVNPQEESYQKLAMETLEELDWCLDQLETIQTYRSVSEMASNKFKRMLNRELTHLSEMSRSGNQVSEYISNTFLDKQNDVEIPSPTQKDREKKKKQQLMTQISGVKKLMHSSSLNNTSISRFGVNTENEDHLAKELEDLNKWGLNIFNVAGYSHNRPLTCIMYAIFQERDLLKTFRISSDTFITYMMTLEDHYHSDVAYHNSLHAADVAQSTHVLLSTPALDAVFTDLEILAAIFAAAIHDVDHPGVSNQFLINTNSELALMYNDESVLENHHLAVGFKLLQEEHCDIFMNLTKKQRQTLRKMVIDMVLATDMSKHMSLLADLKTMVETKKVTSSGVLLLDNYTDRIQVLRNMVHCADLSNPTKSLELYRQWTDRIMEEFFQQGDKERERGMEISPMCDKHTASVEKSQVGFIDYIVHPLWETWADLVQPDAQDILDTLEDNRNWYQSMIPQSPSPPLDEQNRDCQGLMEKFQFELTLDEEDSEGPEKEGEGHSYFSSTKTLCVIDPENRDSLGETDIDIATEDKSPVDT
In short: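 HEK293 ACTOne cells with CNG channel (1000/well), endogenous PDE4; membrane potential dye, compounds up to 22.9 uM final. Fluorescence Ex 535/Em 590; RO 20-1724 (100 uM final) as reference.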

[7] = qHTS Assay for Lipid Storage Modulators (AID 1519; calls by dose curve); settings: Drosophila S3 cells, BODIPY lipid droplet/cell ratio, laser cytometry, cells loaded with oleic acid; for activity change, negative = inhibition: at 57.5 µM (top of the series)
In short: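 Cells seeded at 5,000 per well were treated with compounds over a concentration series and loaded with oleic acid (400 uM, as added). Lipid droplet fluorescence (488 nm excitation, 500-530 nm channel) was read by laser-scanning cytometry and normalized to 20 uM Triacsin C.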

[8] = Primary qHTS for small molecule stabilizers of the endoplasmic reticulum resident proteome: Secreted ER Calcium Modulated Protein (SERCaMP) assay (AID 1508630; active = well fitted curve in the direction sought with a large enough effect; an effect the other way counts as inactive or inconclusive; note: % is set by controls: 0 for no effect and ±100 for the full control effect); settings: SH-SY5Y GLuc-SERCaMP (Gaussia luciferase released on ER calcium loss) secretion, thapsigargin, luminescence; series mostly up to 38.4 µM
In short: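 GLuc-SERCaMP-expressing SH-SY5Y cells, pretreated 16 h with compound, are challenged with thapsigargin to empty ER calcium stores; after 4 h, coelenterazine is added directly to the medium and luminescence is imaged.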

[9] = biological target: Cytochrome P450 3A4 (Homo sapiens) (UniProt P08684); assay: qHTS Assay for Activators of Cytochrome P450 3A4 (AID 885; active = well fitted curve in the direction sought with a large enough effect; an effect the other way counts as inactive or inconclusive; note: nearly all actives have a fitted effect of over 65% in size); settings: recombinant CYP3A4, Luciferin-PPXE luminescence, 60 min; series mostly up to 57.1 µM
Chain of Cytochrome P450 3A4 (Homo sapiens) (P08684 whole entry, looked up): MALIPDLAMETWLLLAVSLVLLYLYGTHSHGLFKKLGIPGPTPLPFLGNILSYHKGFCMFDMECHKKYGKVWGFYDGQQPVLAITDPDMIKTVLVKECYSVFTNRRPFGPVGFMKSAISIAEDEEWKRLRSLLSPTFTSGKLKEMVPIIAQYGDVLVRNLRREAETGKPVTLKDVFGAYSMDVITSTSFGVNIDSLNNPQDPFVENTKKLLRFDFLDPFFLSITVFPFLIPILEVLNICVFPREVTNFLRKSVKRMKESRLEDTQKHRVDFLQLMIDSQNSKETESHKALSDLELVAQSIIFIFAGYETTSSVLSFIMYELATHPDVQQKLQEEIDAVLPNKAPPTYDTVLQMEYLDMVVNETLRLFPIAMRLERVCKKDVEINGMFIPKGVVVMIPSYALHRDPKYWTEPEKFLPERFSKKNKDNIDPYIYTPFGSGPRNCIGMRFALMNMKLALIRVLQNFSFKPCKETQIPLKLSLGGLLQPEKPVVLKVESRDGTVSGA
In short: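 Human CYP3A4 (20 nM) with Luciferin-PPXE at 25 uM (its KM) in 200 mM KPO4; 10 min compound preincubation, then NADPH regeneration and 60 min reaction at RT. Luciferin read by luminescence; normalized to 57 uM ketoconazole full inhibition.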

[10] = qHTS Assay for Identification of Small Molecule Agonists for Hypoxia Response Element Signaling Pathway (AID 914; active = well fitted activation curve with a large enough effect in the signal ratio, with a control signal flat, not every such curve was filed as active; the % refers to the signal ratio; note: % of control where 0% means no effect); settings: ME-180 (cervical carcinoma) HRE-bla reporter, beta-lactamase ratio, CoCl2, 17 h; activation: stronger effect = higher value
In short: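 qHTS titration; ME-180 HRE-bla cells; EC50 CoCl2 co-treatment, 17 h at 37 degrees Celsius; CCF4 dye, ex 405nm, em 460nm and 530nm; %Activity from ratio; AC50.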

[11] = biological target: Cytochrome P450 2D6 (Homo sapiens) (UniProt P10635); assay: qHTS Assay for Inhibitors and Substrates of Cytochrome P450 2D6 (AID 891; active = well fitted curve in the direction sought with a large enough effect; an effect the other way counts as inactive or inconclusive; note: potency is the fitted concentration of half-maximal effect; nearly all actives have a fitted effect of over 60% in size); settings: recombinant CYP2D6, luciferin-ME EGE luminescence; series mostly up to 57.1 µM
Chain of Cytochrome P450 2D6 (Homo sapiens) (P10635 whole entry, looked up): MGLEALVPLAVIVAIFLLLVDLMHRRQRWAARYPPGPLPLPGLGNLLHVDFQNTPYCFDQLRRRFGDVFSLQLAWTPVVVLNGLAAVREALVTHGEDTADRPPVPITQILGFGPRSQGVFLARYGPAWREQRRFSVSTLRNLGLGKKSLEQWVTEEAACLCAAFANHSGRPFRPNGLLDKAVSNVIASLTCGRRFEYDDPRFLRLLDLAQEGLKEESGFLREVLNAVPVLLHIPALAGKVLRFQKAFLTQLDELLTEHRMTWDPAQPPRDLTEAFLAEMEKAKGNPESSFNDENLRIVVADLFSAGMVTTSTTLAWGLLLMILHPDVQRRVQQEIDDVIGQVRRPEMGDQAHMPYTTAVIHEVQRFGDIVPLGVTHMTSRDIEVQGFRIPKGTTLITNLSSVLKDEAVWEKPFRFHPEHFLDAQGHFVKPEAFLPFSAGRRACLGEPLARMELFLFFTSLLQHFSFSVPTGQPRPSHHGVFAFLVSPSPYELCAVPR
In short: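 Human CYP2D6 (5 nM) with 30 uM Luciferin-ME EGE (at Km) in 100 mM KPO4, compound preincubated 10 min, then NADPH regeneration system for 60 min at room temperature. Luciferin read by luminescence; normalized to 1.43 uM quinidine.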

[12] = measured here: cell count channel max response
[13] = measured here: lipid channel max response

COCC(=O)N1CCC2(CCCN(Cc3ccc(C#N)cc3)C2)CC1
inactive: Potency [1] > 11.4 µM | activity change, negative = inhibition [2] 12.6% | activity, negative = inhibition [3] 1.68% | Potency [4] > 46 µM | Potency [5] | Potency [6] | activity change, negative = inhibition [7] 4.66% | outcome [8]
3.44%: max response [7, 13]
-1.66%: max response [7, 12]

CC(=O)N1CCC2(CCCN(Cc3ccc(C#N)cc3)C2)CC1
10.3%: max response [7, 12]
inactive: Potency [1] > 11.4 µM | activity change, negative = inhibition [2] 1.53% | activity, negative = inhibition [3] 6.73% | Potency [4] > 46 µM | Potency [5] | Potency [6] | activity change, negative = inhibition [7] 4.86% | outcome [8]
18.3%: max response [7, 13]

O=C(c1ccncc1)N1CCC2(CC1)CN(c1ccncc1)C2
inactive: Potency [1] > 11.4 µM | activity change, negative = inhibition [2] 6.26% | activity, negative = inhibition [3] 1.34% | Potency [4] > 46 µM | Potency [5] | Potency [6] | activity change, negative = inhibition [7] 1.59% | outcome [8]
-20.1%: max response [7, 12]
-17.6%: max response [7, 13]

COc1ccc(C(=O)N2CCC3(CC2)CN(CC(C)C)C3)cc1
inactive: Potency [1] > 11.4 µM | activity change, negative = inhibition [2] 1.62% | activity, negative = inhibition [3] 6.78% | Potency [4] > 46 µM | Potency [5] | Potency [6] | activity change, negative = inhibition [7] 3.28% | outcome [8]
21.1%: max response [7, 13]
16.1%: max response [7, 12]

COc1ccccc1CN1CCC2(CC1)CCN(C(=O)c1csnn1)CC2
24.4%: max response [7, 13]
inactive: Potency [1] > 11.4 µM | activity change, negative = inhibition [2] 0.316% | activity, negative = inhibition [3] -5.49% | Potency [4] > 46 µM | Potency [5] | Potency [6] | Potency [9] | activity change, negative = inhibition [7] 5.71% | outcome [8]
16.4%: max response [7, 12]

O=C(c1cnccn1)N1CCC2(CCCN(Cc3ccccc3)C2)CC1
14.6%: max response [7, 12]
inactive: Potency [1] > 11.4 µM | activity change, negative = inhibition [2] -6.44% | activity, negative = inhibition [3] -11.8% | Potency [4] > 46 µM | Potency [5] | Potency [6] | activation [10] 16.9% | activity change, negative = inhibition [7] 1.18% | outcome [8]
17.1%: max response [7, 13]

O=C(c1cnccn1)N1CCC2(CC1)CCN(c1ccncc1)CC2
inactive: Potency [1] > 11.4 µM | activity change, negative = inhibition [2] 15.7% | activity, negative = inhibition [3] 2.83% | Potency [4] > 46 µM | Potency [5] | Potency [6] | activity change, negative = inhibition [7] 2.66% | outcome [8]
8.09%: max response [7, 13]
3.08%: max response [7, 12]

CC(C)CN1CCC2(CC1)CCN(C(=O)c1ccncc1)CC2
14.2%: max response [7, 12]
14.7%: max response [7, 13]
inactive: Potency [1] > 11.4 µM | activity change, negative = inhibition [2] -3.14% | activity, negative = inhibition [3] -5.7% | Potency [4] > 46 µM | Potency [5] | Potency [6] | Potency [9] | activity change, negative = inhibition [7] 0.393% | outcome [8]
active: Potency [11] 3.98 µM
